For three compounds, potency estimated from few doses results are on record in PMC11062922 (Nature Chemical Biology, 2023).

What all share (set-up): species or system human, MV4-11 + K-562 + COLO205 + SK-N-BE2 + OVCAR-8
Assay [1] deals with CIT. Conditions: read-out: apparent Kd; compound concentrations: 100 nM and 1000 nM (sheet 'Samples'), CATDS: 0.16560503181349201; n = 1.
For assay [2], the system named is CSNK1A1. Conditions: read-out: apparent Kd, compound concentrations: 100 nM and 1000 nM (sheet 'Samples'), n = 1.
For assay [3], the system named is CSNK1D. Particulars: read-out: apparent Kd, compound concentrations: 100 nM and 1000 nM (sheet 'Samples'), n = 1.
Assay [4] relates to CSNK1E. Particulars: read-out: apparent Kd, compound concentrations: 100 nM and 1000 nM (sheet 'Samples'), n = 1.
In assay [5] the test system is MAPK14. Particulars: read-out: apparent Kd; compound concentrations: 100 nM and 1000 nM (sheet 'Samples'), CATDS: 0.12679025336255401; n = 1.
Assay [6] concerns MAPKAPK2. Particulars: read-out: apparent Kd; compound concentrations: 100 nM and 1000 nM (sheet 'Samples'), CATDS: 0.125209165131694; n = 1.
For assay [7], the system named is PKN3. Conditions: read-out: apparent Kd; compound concentrations: 100 nM and 1000 nM (sheet 'Samples'), CATDS: 0.10775551436498899; n = 1.
Assay [8] deals with CDKL5. Conditions: read-out: apparent Kd; compound concentrations: 100 nM and 1000 nM (sheet 'Samples'), CATDS: 6.7048972560418404E-2; n = 1.
Assay [9] has as its system CLK1. Conditions: read-out: apparent Kd; compound concentrations: 100 nM and 1000 nM (sheet 'Samples'), CATDS: 9.1245201473329901E-2; n = 1.
In assay [10] the test system is CLK4. Conditions: read-out: apparent Kd; compound concentrations: 100 nM and 1000 nM (sheet 'Samples'), CATDS: 8.9493688970087706E-2; n = 1.
Assay [11] deals with DYRK1A. Particulars: read-out: apparent Kd; compound concentrations: 100 nM and 1000 nM (sheet 'Samples'), CATDS: 7.8911513629173299E-2; n = 1.
Assay [12] deals with MAPK8. Particulars: read-out: apparent Kd; compound concentrations: 100 nM and 1000 nM (sheet 'Samples'), CATDS: 6.0987882625533299E-2; n = 1.
Assay [13] deals with MELK. Conditions: read-out: apparent Kd; compound concentrations: 100 nM and 1000 nM (sheet 'Samples'), CATDS: 6.0030175657403803E-2; n = 1.
Assay [14] has as its system NQO2. Particulars: read-out: apparent Kd; compound concentrations: 100 nM and 1000 nM (sheet 'Samples'), CATDS: 6.6170323393418801E-2; n = 1.
The test system of assay [15] is RIOK2. Particulars: read-out: apparent Kd; compound concentrations: 100 nM and 1000 nM (sheet 'Samples'), CATDS: 9.8324164530309899E-2; n = 1.
Assay [16] concerns TGFBR2. Particulars: read-out: apparent Kd; compound concentrations: 100 nM and 1000 nM (sheet 'Samples'), CATDS: 8.1907636331175093E-2; n = 1.
The subject of assay [17] is CDK7. Conditions: read-out: apparent Kd; compound concentrations: 100 nM and 1000 nM (sheet 'Samples'), CATDS: 6.6688716966174802E-2; n = 1.
Assay [18] has as its system EPHA4. Particulars: read-out: apparent Kd; compound concentrations: 100 nM and 1000 nM (sheet 'Samples'), CATDS: 4.9130602297819598E-2; n = 1.
The subject of assay [19] is EPHA5. Particulars: read-out: apparent Kd; compound concentrations: 100 nM and 1000 nM (sheet 'Samples'), CATDS: 4.6938657100171297E-2; n = 1.
Assay [20] deals with EPHB2. Conditions: read-out: apparent Kd; compound concentrations: 100 nM and 1000 nM (sheet 'Samples'), CATDS: 5.6373238091853198E-2; n = 1.
In assay [21] the test system is EPHB4. Particulars: read-out: apparent Kd; compound concentrations: 100 nM and 1000 nM (sheet 'Samples'), CATDS: 6.1848145802902502E-2; n = 1.
The subject of assay [22] is ERCC2. Conditions: read-out: apparent Kd; compound concentrations: 100 nM and 1000 nM (sheet 'Samples'), CATDS: 7.18018036860264E-2; n = 1.
Assay [23] has as its system FER. Particulars: read-out: apparent Kd; compound concentrations: 100 nM and 1000 nM (sheet 'Samples'), CATDS: 6.7369227307756602E-2; n = 1.
For assay [24], the system named is GAK. Conditions: read-out: apparent Kd; compound concentrations: 100 nM and 1000 nM (sheet 'Samples'), CATDS: 6.1535147387706803E-2; n = 1.
Assay [25] deals with GSK3A. Particulars: read-out: apparent Kd; compound concentrations: 100 nM and 1000 nM (sheet 'Samples'), CATDS: 4.87406111355713E-2; n = 1.
Assay [26] has as its system PIK3CB. Particulars: read-out: apparent Kd; compound concentrations: 100 nM and 1000 nM (sheet 'Samples'), CATDS: 5.9648096714639699E-2; n = 1.
The test system of assay [27] is PRKAA1. Particulars: read-out: apparent Kd; compound concentrations: 100 nM and 1000 nM (sheet 'Samples'), CATDS: 4.9195025679132399E-2; n = 1.
Assay [28] deals with PRKAG2. Conditions: read-out: apparent Kd; compound concentrations: 100 nM and 1000 nM (sheet 'Samples'), CATDS: 5.0151658649726198E-2; n = 1.
For assay [29], the system named is PTK2B. Conditions: read-out: apparent Kd; compound concentrations: 100 nM and 1000 nM (sheet 'Samples'), CATDS: 5.5106996532726202E-2; n = 1.
The subject of assay [30] is PTK2. Particulars: read-out: apparent Kd; compound concentrations: 100 nM and 1000 nM (sheet 'Samples'), CATDS: 5.55941477403585E-2; n = 1.
Assay [31] relates to RPS6KA6. Particulars: read-out: apparent Kd; compound concentrations: 100 nM and 1000 nM (sheet 'Samples'), CATDS: 5.82257386615097E-2; n = 1.
The test system of assay [32] is TNK1. Conditions: read-out: apparent Kd; compound concentrations: 100 nM and 1000 nM (sheet 'Samples'), CATDS: 9.1910216493779603E-2; n = 1.
Assay [33] concerns TNK2. Particulars: read-out: apparent Kd; compound concentrations: 100 nM and 1000 nM (sheet 'Samples'), CATDS: 8.5615413066405396E-2; n = 1.

Where two headings read alike, the source gives them in different places.

With `Cc1ccn2nc(-c3ccc(F)cc3)c(-c3ccncc3)c2c1.Cl` [GW457859A], the potency estimated from few doses was 653 nM in [1]; 2070 nM in [2] (CATDS: 0.105298123149642); 165 nM in [3] (CATDS: 0.38029539442901); 578 nM in assay [4] (CATDS: 0.17601881181755799); 1200 nM in assay [5]; 1240 nM in [6]. Moreover, in assay [7], the potency estimated from few doses is 1920 nM.
As for `FC(F)(F)CNc1nccc(-c2cnn3ncccc23)n1` [GW683003X], the potency estimated from few doses in assay [8] is 1220 nM; in [9], 572 nM; in assay [10], 596 nM; in assay [2] (CATDS: 7.1676757807884198E-2), 1010 nM; in assay [3] (CATDS: 0.23797441251711701) it was 117 nM; in [4] (CATDS: 0.17923780337449699), 176 nM. The potency estimated from few doses is 792 nM in assay [11]; 1650 nM in assay [12]; 1740 nM in assay [13]; 1270 nM in assay [14]; 491 nM in assay [15]; 726 nM in assay [16].
As to `COc1ccc(Nc2nccc(N3CCC(NC(=O)C(C)c4ccc(Cl)cc4)C3)n2)cc1` (stereo not drawn) [GSK1379735A], the potency estimated from few doses in assay [17] is 733 nM; in assay [18] it was 1410 nM; in assay [19], 1600 nM; in [20], 1020 nM; in [21], 846 nM; in [22] it was 641 nM. Besides, the potency estimated from few doses in [23] was 719 nM; in assay [24], 854 nM; in [25], 1440 nM; in assay [26], 910 nM; in [27], 1410 nM; in assay [28], 1340 nM. Further, the potency estimated from few doses in assay [29] is 1080 nM; in [30], 1060 nM; in assay [31] it was 956 nM; in assay [32], 430 nM; in assay [33] it was 479 nM.
